# Assay results taken from article PMC11062922 (Nature Chemical Biology, 2023).
# Where two headings read alike, the source gives them in different places.
# Columns and labels:
# IKBKE = conditions: read-out: apparent Kd, n = 1
# LATS1 = conditions: read-out: apparent Kd, n = 1
substance,measurement,setting,value
Lestaurtinib,potency estimated from few doses,"IKBKE; compound concentrations:100 nM and 1000 nM (sheet 'Lestaurtinib' of Supplementary Table 1),run:Lestaurtinib_02748_R1,Plate:MR024",505 nM
same,potency estimated from few doses,"IKBKE; compound concentrations:100 nM and 1000 nM (sheet 'Lestaurtinib' of Supplementary Table 1),run:Lestaurtinib_02748_R3,Plate:MR024",810 nM
same,potency estimated from few doses,"IKBKE; compound concentrations:100 nM and 1000 nM (sheet 'Lestaurtinib' of Supplementary Table 1),run:Lestaurtinib_02752_R1,Plate:MR025",783 nM
same,potency estimated from few doses,"IKBKE; compound concentrations:100 nM and 1000 nM (sheet 'Lestaurtinib' of Supplementary Table 1),run:Lestaurtinib_02752_R2,Plate:MR025",786 nM
same,potency estimated from few doses,"IKBKE; compound concentrations:100 nM and 1000 nM (sheet 'Lestaurtinib' of Supplementary Table 1),run:Lestaurtinib_02752_R3,Plate:MR025",596 nM
same,potency estimated from few doses,"IKBKE; compound concentrations:100 nM and 1000 nM (sheet 'Lestaurtinib' of Supplementary Table 1),run:Lestaurtinib_02765_R1,Plate:MR026",860 nM
same,potency estimated from few doses,"IKBKE; compound concentrations:100 nM and 1000 nM (sheet 'Lestaurtinib' of Supplementary Table 1),run:Lestaurtinib_02765_R3,Plate:MR026",731 nM
same,potency estimated from few doses,"IKBKE; compound concentrations:100 nM and 1000 nM (sheet 'Lestaurtinib' of Supplementary Table 1),run:Lestaurtinib_02768_R1,Plate:MR028",686 nM
same,potency estimated from few doses,"IKBKE; compound concentrations:100 nM and 1000 nM (sheet 'Lestaurtinib' of Supplementary Table 1),run:Lestaurtinib_02768_R2,Plate:MR028",820 nM
same,potency estimated from few doses,"IKBKE; compound concentrations:100 nM and 1000 nM (sheet 'Lestaurtinib' of Supplementary Table 1),run:Lestaurtinib_02768_R3,Plate:MR028",628 nM
same,potency estimated from few doses,"IKBKE; compound concentrations:100 nM and 1000 nM (sheet 'Lestaurtinib' of Supplementary Table 1),run:Lestaurtinib_02795_R1,Plate:MR022",874 nM
same,potency estimated from few doses,"IKBKE; compound concentrations:100 nM and 1000 nM (sheet 'Lestaurtinib' of Supplementary Table 1),run:Lestaurtinib_02795_R3,Plate:MR022",1210 nM
same,potency estimated from few doses,"IKBKE; compound concentrations:100 nM and 1000 nM (sheet 'Lestaurtinib' of Supplementary Table 1),run:Lestaurtinib_02802_R3,Plate:MR029",831 nM
same,potency estimated from few doses,"IKBKE; compound concentrations:100 nM and 1000 nM (sheet 'Lestaurtinib' of Supplementary Table 1),run:Lestaurtinib_02896_R1,Plate:MR030",749 nM
same,potency estimated from few doses,"IKBKE; compound concentrations:100 nM and 1000 nM (sheet 'Lestaurtinib' of Supplementary Table 1),run:Lestaurtinib_02896_R3,Plate:MR030",608 nM
same,potency estimated from few doses,"IKBKE; compound concentrations:100 nM and 1000 nM (sheet 'Lestaurtinib' of Supplementary Table 1),run:Lestaurtinib_03172_R2,Plate:MR031",814 nM
same,potency estimated from few doses,"IKBKE; compound concentrations:100 nM and 1000 nM (sheet 'Lestaurtinib' of Supplementary Table 1),run:Lestaurtinib_03172_R3,Plate:MR031",662 nM
same,potency estimated from few doses,"IKBKE; compound concentrations:100 nM and 1000 nM (sheet 'Lestaurtinib' of Supplementary Table 1),run:Lestaurtinib_03252_R1,Plate:MR032",804 nM
same,potency estimated from few doses,"IKBKE; compound concentrations:100 nM and 1000 nM (sheet 'Lestaurtinib' of Supplementary Table 1),run:Lestaurtinib_03260_R1,Plate:MR033",1210 nM
same,potency estimated from few doses,"IKBKE; compound concentrations:100 nM and 1000 nM (sheet 'Lestaurtinib' of Supplementary Table 1),run:Lestaurtinib_03260_R3,Plate:MR033",943 nM
same,potency estimated from few doses,"LATS1; compound concentrations:100 nM and 1000 nM (sheet 'Lestaurtinib' of Supplementary Table 1),run:Lestaurtinib_02339_R1,Plate:MR001",27.8 nM
same,potency estimated from few doses,"LATS1; compound concentrations:100 nM and 1000 nM (sheet 'Lestaurtinib' of Supplementary Table 1),run:Lestaurtinib_02339_R2,Plate:MR001",31.4 nM
same,potency estimated from few doses,"LATS1; compound concentrations:100 nM and 1000 nM (sheet 'Lestaurtinib' of Supplementary Table 1),run:Lestaurtinib_02339_R3,Plate:MR001",37.3 nM
same,potency estimated from few doses,"LATS1; compound concentrations:100 nM and 1000 nM (sheet 'Lestaurtinib' of Supplementary Table 1),run:Lestaurtinib_02364_R2,Plate:MR002",22.6 nM
same,potency estimated from few doses,"LATS1; compound concentrations:100 nM and 1000 nM (sheet 'Lestaurtinib' of Supplementary Table 1),run:Lestaurtinib_02364_R3,Plate:MR002",44.1 nM
same,potency estimated from few doses,"LATS1; compound concentrations:100 nM and 1000 nM (sheet 'Lestaurtinib' of Supplementary Table 1),run:Lestaurtinib_02367_R1,Plate:MR003",27.8 nM
same,potency estimated from few doses,"LATS1; compound concentrations:100 nM and 1000 nM (sheet 'Lestaurtinib' of Supplementary Table 1),run:Lestaurtinib_02367_R2,Plate:MR003",40.3 nM
same,potency estimated from few doses,"LATS1; compound concentrations:100 nM and 1000 nM (sheet 'Lestaurtinib' of Supplementary Table 1),run:Lestaurtinib_02367_R3,Plate:MR003",22.1 nM
same,potency estimated from few doses,"LATS1; compound concentrations:100 nM and 1000 nM (sheet 'Lestaurtinib' of Supplementary Table 1),run:Lestaurtinib_02381_R1,Plate:MR004",27 nM
same,potency estimated from few doses,"LATS1; compound concentrations:100 nM and 1000 nM (sheet 'Lestaurtinib' of Supplementary Table 1),run:Lestaurtinib_02407_R1,Plate:MR005",39.5 nM
same,potency estimated from few doses,"LATS1; compound concentrations:100 nM and 1000 nM (sheet 'Lestaurtinib' of Supplementary Table 1),run:Lestaurtinib_02407_R2,Plate:MR005",27.7 nM
same,potency estimated from few doses,"LATS1; compound concentrations:100 nM and 1000 nM (sheet 'Lestaurtinib' of Supplementary Table 1),run:Lestaurtinib_02422_R1,Plate:MR006",34.2 nM
same,potency estimated from few doses,"LATS1; compound concentrations:100 nM and 1000 nM (sheet 'Lestaurtinib' of Supplementary Table 1),run:Lestaurtinib_02422_R3,Plate:MR006",34.2 nM
same,potency estimated from few doses,"LATS1; compound concentrations:100 nM and 1000 nM (sheet 'Lestaurtinib' of Supplementary Table 1),run:Lestaurtinib_02437_R1,Plate:MR007",35 nM
same,potency estimated from few doses,"LATS1; compound concentrations:100 nM and 1000 nM (sheet 'Lestaurtinib' of Supplementary Table 1),run:Lestaurtinib_02437_R2,Plate:MR007",27 nM
same,potency estimated from few doses,"LATS1; compound concentrations:100 nM and 1000 nM (sheet 'Lestaurtinib' of Supplementary Table 1),run:Lestaurtinib_02437_R3,Plate:MR007",0.206 nM
same,potency estimated from few doses,"LATS1; compound concentrations:100 nM and 1000 nM (sheet 'Lestaurtinib' of Supplementary Table 1),run:Lestaurtinib_02438_R3,Plate:MR008",29 nM
same,potency estimated from few doses,"LATS1; compound concentrations:100 nM and 1000 nM (sheet 'Lestaurtinib' of Supplementary Table 1),run:Lestaurtinib_02443_R2,Plate:MR009",30.6 nM
same,potency estimated from few doses,"LATS1; compound concentrations:100 nM and 1000 nM (sheet 'Lestaurtinib' of Supplementary Table 1),run:Lestaurtinib_02443_R3,Plate:MR009",38.6 nM
same,potency estimated from few doses,"LATS1; compound concentrations:100 nM and 1000 nM (sheet 'Lestaurtinib' of Supplementary Table 1),run:Lestaurtinib_02482_R1,Plate:MR011",38.1 nM
same,potency estimated from few doses,"LATS1; compound concentrations:100 nM and 1000 nM (sheet 'Lestaurtinib' of Supplementary Table 1),run:Lestaurtinib_02482_R2,Plate:MR011",32.7 nM
same,potency estimated from few doses,"LATS1; compound concentrations:100 nM and 1000 nM (sheet 'Lestaurtinib' of Supplementary Table 1),run:Lestaurtinib_02482_R3,Plate:MR011",46 nM
